Data on 24 compounds can be found in PubChem BioAssay (NCATS).

Inconclusive results are not listed. Unmarked numbers belong to inactive results. Active and inactive are the calls of the source. Calls follow the shape of the dose curve; as a rule, active = well fitted curve in the direction sought with a large enough effect; inconclusive = small, poorly fitted or top-dose-only effect, or another doubt; inactive = no such curve, though single readings can be large; an effect the other way counts as inactive or inconclusive.

A short description of experiment [1]: Quantitative highthroughput screen to assess conditional lethalithy of NOMO1 cells grown in RPMI1640 with untreated serum (RPMI+s) (AID 1963876). Also: nearly all actives have a fitted effect of over 35% in size. Also: potency is read from the fitted curve at half-maximal effect.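 As to viability: 100% = DMSO wells and 0% = empty wells without cells.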 The essentials:
(§1)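 Each medium arm—HPLM with 10% dialyzed FBS, or RPMI1640 with 5 mM glucose and 10% untreated or dialyzed FBS—was screened against an 11-point, 3-fold compound titration for 48 h at 37 °C, with CellTiter-Glo luminescence as endpoint.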

Experiment [2] in a line: Quantitative highthroughput screen to assess conditional lethalithy of NOMO1 cells grown in RPMI1640 with dialyzed fetal bovine serum (RPMI+ds) (AID 1963877). Also: nearly all actives have a fitted effect of over 30% in size. Also: potency is read from the fitted curve at half-maximal effect.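 As to viability: series mostly up to about 46 µM; 100% = DMSO control wells and 0% = empty wells.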 Put shortly: as §1
Experiment [3] in a line: Quantitative highthroughput screen to assess conditional lethalithy of NOMO1 cells grown in Human Plasma-Like Medium with dialyzed fetal bovine serum (HPLM+ds) (AID 1963878). Also: nearly all actives have a fitted effect of over 35% in size. Also: potency is read from the fitted curve at half-maximal effect.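 As to viability: 100% = DMSO wells and 0% = empty wells on each plate.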 The essentials:
as §1

Experiment [4] in a line: Quantitative highthroughput screen to assess conditional lethalithy of P12 Ichikawa cells grown in Human Plasma-Like Medium with dialyzed fetal bovine serum (HPLM+ds) (AID 1963879). Also: nearly all actives have a fitted effect of over 35% in size. Also: potency is read from the fitted curve at half-maximal effect. As to viability: series mostly up to about 46 µM. The following applies: Potency: viability. The essentials: as §1
Experiment [5] is described as follows: Quantitative highthroughput screen to assess conditional lethalithy of P12 Ichikawa cells grown in RPMI1640 with untreated serum (RPMI+s) (AID 1963881). Also: nearly all actives have a fitted effect of over 35% in size. Also: potency is read from the fitted curve at half-maximal effect.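 As to viability: series mostly up to about 46 µM; 100% = DMSO wells and 0% = empty wells without cells.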 The following applies: Potency: viability. The essentials: as §1
Experiment [6] is described as follows: Cellular viability qHTS for adrenocortical cancer (ACC) cell line SW-13 (AID 1963989).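 Also: cells grown in serum-free medium with ITS supplement; % is scaled to controls: 0 for no effect and ±100 for the full control effect; nearly all actives have a fitted effect of over 65% in size.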 The following applies: SW-13 ACC cells viability, CellTiter-Glo, 48 h; activity (max response): hits give low values. The essentials: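 48 h treatment, SW-13 in ITS/DMEM serum-free; doses up to 46 uM; readout CellTiter-Glo luminescence; curve fit four-parameter logistic.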
Background: qHTS replaces the single test concentration by a dilution series.

Experiment [7] can be described thus: Cellular viability qHTS for adrenocortical cancer (ACC) cell line NCI-H295R (AID 1963990).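 Also: 0% = DMSO only wells and -100% = full killing with cytotoxic reference compound; nearly all actives have a fitted effect of over 60% in size.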 The essentials: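 Compound titrations (up to 46 uM final) are applied to NCI-H295R cultures for 48 h at 37C. Viable cell number is estimated by CellTiter-Glo signal, normalised to DMSO and doxorubicin controls.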
Experiment [8] in a line: Quantitative highthroughput screen to assess conditional lethalithy of SEM cells grown in Human Plasma-Like Medium with dialyzed fetal bovine serum (HPLM+ds) (AID 1963882). Also: nearly all actives have a fitted effect of over 35% in size. Also: potency is read from the fitted curve at half-maximal effect. As to viability: series mostly up to about 46 µM. The essentials:
as §1

The nature of experiment [9]: Quantitative highthroughput screen to assess conditional lethalithy of SEM cells grown in RPMI1640 with unreated serum (RPMI+s) (AID 1963883). Also: nearly all actives have a fitted effect of over 35% in size. Also: potency is read from the fitted curve at half-maximal effect.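 As to viability: 100% = DMSO wells and 0% = empty wells without cells.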 Put shortly:
as §1

Experiment [10] can be described thus: Quantitative highthroughput screen to assess conditional lethalithy of SEM cells grown in RPMI1640 with dialyzed fetal bovine serum (RPMI+ds) (AID 1963884). Also: nearly all actives have a fitted effect of over 35% in size. Also: potency is read from the fitted curve at half-maximal effect.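 As to viability: series mostly up to about 46 µM; 100% = DMSO control wells and 0% = empty wells without cells.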 The essentials:
as §1

Experiment [11] in a line: Quantitative highthroughput screen to assess conditional lethalithy of P12 Ichikawa cells grown in RPMI1640 with dialyzed fetal bovine serum (RPMI+ds) (AID 1963880). Also: nearly all actives have a fitted effect of over 35% in size. Also: potency is read from the fitted curve at half-maximal effect.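 As to viability: 100% = DMSO wells and 0% = empty wells on each plate.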 The following applies: Potency: P12-Ichikawa viability. Put shortly: as §1

As to `CC(C(C)N1CC(=O)NC(=O)C1)N1CC(=O)NC(=O)C1` (stereo unspecified), the Potency result in [1], in [2], in experiment [3] and in experiment [7] was “inactive” throughout. Further, the Potency was 13200 nM (active) in [4] and 1660 nM (active) in [5]. Further, the activity (max response) in experiment [6] was 12.5%.

Regarding `Cc1c(C)c2c(c(C)c1O)CCC(C)(COc1ccc(CC3SC(=O)NC3=O)cc1)O2` (stereo unspecified), the Potency result in [1], in experiment [2], in [3], in [4], in experiment [5] and in experiment [7] was “inactive” each time. Moreover, in experiment [8], the Potency was 16600 nM (active).

For the compound `Clc1ccc(CCC(Cn2ccnc2)Sc2c(Cl)cccc2Cl)cc1` (stereo unspecified), the Potency entry in experiment [1], in experiment [2], in experiment [3], in experiment [4] and in experiment [8] was “inactive” throughout.

Regarding `O=C1NC(=O)C(=Cc2ccc3nccnc3c2)S1`, the Potency entry in [1], in experiment [2], in [3], in experiment [4], in experiment [5] and in [9] was “inactive” throughout. Further, the Potency entry in [10] is “inactive”.

As to `O=C1NC(=O)C(=Cc2cccc(C(F)(F)F)c2)S1`, the Potency entry in experiment [1], in experiment [2], in experiment [3], in experiment [4], in experiment [5] and in [8] was “inactive” in each case.

Turning to `CCc1cnn2c(NCc3ccc[n+]([O-])c3)cc(N3CCCC[C@@H]3CCO)nc12`, the Potency in experiment [1] was 118 nM (active); in experiment [2], 93.5 nM (active); in [3], 105 nM (active); in experiment [4], 118 nM (active); in experiment [11], 118 nM (active); in [9], 59 nM (active). Further, in experiment [10], the Potency was 59 nM (active).

As to `CCCNS(=O)(=O)Nc1ncnc(OCCOc2ncc(Br)cn2)c1-c1ccc(Br)cc1`, the Potency entry in experiment [1], in [2], in experiment [3], in [4], in experiment [11] and in experiment [8] was “inactive” in each case. The Potency entry in [7] is “inactive”.

For the compound `C=CC[N+]1([C@H]2C[C@H]3[C@@H]4CC[C@H]5C[C@H](O)[C@@H](N6CCOCC6)C[C@]5(C)[C@@H]4CC[C@]3(C)[C@H]2OC(C)=O)CCCC1`, the Potency result in [1], in [2], in [3], in experiment [4], in experiment [5] and in experiment [8] was “inactive” throughout. Also, the Potency entry in [9] and in experiment [10] was “inactive” in each case.

Regarding `O=c1ccn([C@@H]2O[C@H](CO)[C@H](O)[C@H]2O)c(=O)[nH]1`, the Potency entry in experiment [1], in experiment [2], in experiment [3], in experiment [4], in experiment [11] and in experiment [9] was “inactive” throughout. The Potency result in [10] was “inactive”.

Consider `NS(=O)(=O)c1cc(C(=O)O)c(NCc2ccco2)cc1Cl`, for which the Potency entry in experiment [1], in [2], in [3], in experiment [4], in [11] and in experiment [7] was “inactive” throughout. In [6], the activity (max response) was -1.8%.

For `COc1ccc2cc([S+]([O-])Cc3ncc(C)c(OC)c3C)nc2c1`, the Potency entry in experiment [1], in [2], in experiment [3], in [4], in [11] and in experiment [9] was “inactive” each time. Besides, in experiment [10], the Potency is 935 nM (active).

For `O=C(O)[C@@H](c1ccc(OCc2ccc3ccccc3n2)cc1)C1CCCC1`, the Potency entry in [1], in [2], in experiment [3], in experiment [4], in [5] and in experiment [8] was “inactive” each time. Further, the Potency entry in experiment [9] and in experiment [7] was “inactive” in each case. For the same compound, the activity (max response) in experiment [6] is -1.81%.

With `Cc1cc(SCc2sc(-c3ccc(C(F)(F)F)cc3)nc2C)ccc1OCC(=O)O`, the Potency result in experiment [1], in experiment [2], in experiment [3], in experiment [4], in experiment [5] and in experiment [7] was “inactive” in each case.

Take `O=C1NC(=O)C(=Cc2ccc(-c3ccc(F)cc3O)o2)S1`: the Potency result in experiment [1], in [3], in experiment [4], in [8] and in experiment [9] was “inactive” each time. Moreover, the Potency in experiment [2] is 10500 nM (active); in experiment [5], 6620 nM (active).

For `Nc1nc(=O)n([C@H]2CSC(CO)O2)cc1F` (stereo partly specified), the Potency entry in experiment [1], in experiment [2], in [3], in [4], in experiment [5] and in experiment [9] was “inactive” each time.

Regarding `COc1cc(C=CC(=O)O)ccc1O`, the Potency result in [1], in [2], in experiment [3], in [4], in experiment [5] and in experiment [8] was “inactive” each time. The Potency result in experiment [9] is “inactive”.

On to `C[C@]12C=CC(=O)N[C@@H]1CC[C@H]1[C@H]3CC[C@@H](C(=O)Nc4cc(C(F)(F)F)ccc4C(F)(F)F)[C@@]3(C)CC[C@@H]12`, for which the Potency result in [1], in experiment [2], in experiment [3], in experiment [4], in experiment [5] and in experiment [8] was “inactive” in each case. For the same compound, the Potency entry in experiment [9] and in experiment [10] was “inactive” each time.

Take `CCCCOCCOc1nc(-c2ccc(C(=O)O)c(F)c2)sc1C`: the Potency entry in [1], in [2], in experiment [3], in experiment [4], in experiment [5] and in [8] was “inactive” each time. The Potency entry in experiment [9] and in experiment [7] was “inactive” each time. In [6], the activity (max response) was -9.17%.

For `CC(=O)OCC(=O)[C@@]1(O)CC[C@H]2[C@@H]3CCC4=CC(=O)C=C[C@]4(C)[C@@H]3[C@@H](O)C[C@@]21C`, the Potency result in experiment [1], in experiment [2], in [3], in [4], in experiment [5] and in experiment [9] was “inactive” in each case. Also, the Potency entry in experiment [10] is “inactive”.

With `C[C@H]1[C@H](NC(=O)C(=NOC(C)(C)C(=O)O)c2csc(N)n2)C(=O)N1S(=O)(=O)O`, the Potency result in experiment [1], in [2], in experiment [3], in experiment [4], in [5] and in [8] was “inactive” each time. Besides, the Potency result in experiment [9] is “inactive”.

Consider `C[C@]12CCC(=O)C=C1[C@@H]1CC1[C@H]1[C@H]3[C@@H]4C[C@H]4[C@@]4(CCC(=O)O4)[C@@]3(C)CC[C@H]12` (stereo partly specified), for which the Potency result in [1], in [2], in [3], in [4], in experiment [5] and in [9] was “inactive” in each case. The Potency result in experiment [10] is “inactive”.

On to `C[C@]12CCC3c4ccc(O)cc4CCC3C1CCC2=O` (stereo partly specified), for which the Potency result in experiment [1], in [2], in experiment [3], in experiment [5], in [9] and in [7] was “inactive” each time. In experiment [6], the activity (max response) was -21%.

On to `O=C1NC(=O)C(=Cc2ccc3c(c2)OC(F)(F)O3)S1`, for which the Potency result in experiment [1], in experiment [2], in experiment [3], in [11] and in [5] was “inactive” in each case.

Turning to `COc1ccc(C(C)=O)c(O)c1`, the Potency in experiment [1] was 2640 nM (active); in [2], 2960 nM (active); in experiment [3], 935 nM (active); in experiment [5], 8330 nM (active). The Potency entry in [9] and in experiment [10] was “inactive” throughout.
